Data on 101 compounds can be found in ChEMBL document CHEMBL1201862, “PubChem BioAssay data set” (2004).

Hit rate of the full screen: of about 400,000 compounds, about 2,100 (0.53%) were called active. Another 14% or so got no clear call; they are omitted. No rule for the calls is given here. What follows is part of a selection rich in actives, with near analogues and random picks from the rest.

Ataxin-2 (Homo sapiens), sequence (Q99700 whole entry): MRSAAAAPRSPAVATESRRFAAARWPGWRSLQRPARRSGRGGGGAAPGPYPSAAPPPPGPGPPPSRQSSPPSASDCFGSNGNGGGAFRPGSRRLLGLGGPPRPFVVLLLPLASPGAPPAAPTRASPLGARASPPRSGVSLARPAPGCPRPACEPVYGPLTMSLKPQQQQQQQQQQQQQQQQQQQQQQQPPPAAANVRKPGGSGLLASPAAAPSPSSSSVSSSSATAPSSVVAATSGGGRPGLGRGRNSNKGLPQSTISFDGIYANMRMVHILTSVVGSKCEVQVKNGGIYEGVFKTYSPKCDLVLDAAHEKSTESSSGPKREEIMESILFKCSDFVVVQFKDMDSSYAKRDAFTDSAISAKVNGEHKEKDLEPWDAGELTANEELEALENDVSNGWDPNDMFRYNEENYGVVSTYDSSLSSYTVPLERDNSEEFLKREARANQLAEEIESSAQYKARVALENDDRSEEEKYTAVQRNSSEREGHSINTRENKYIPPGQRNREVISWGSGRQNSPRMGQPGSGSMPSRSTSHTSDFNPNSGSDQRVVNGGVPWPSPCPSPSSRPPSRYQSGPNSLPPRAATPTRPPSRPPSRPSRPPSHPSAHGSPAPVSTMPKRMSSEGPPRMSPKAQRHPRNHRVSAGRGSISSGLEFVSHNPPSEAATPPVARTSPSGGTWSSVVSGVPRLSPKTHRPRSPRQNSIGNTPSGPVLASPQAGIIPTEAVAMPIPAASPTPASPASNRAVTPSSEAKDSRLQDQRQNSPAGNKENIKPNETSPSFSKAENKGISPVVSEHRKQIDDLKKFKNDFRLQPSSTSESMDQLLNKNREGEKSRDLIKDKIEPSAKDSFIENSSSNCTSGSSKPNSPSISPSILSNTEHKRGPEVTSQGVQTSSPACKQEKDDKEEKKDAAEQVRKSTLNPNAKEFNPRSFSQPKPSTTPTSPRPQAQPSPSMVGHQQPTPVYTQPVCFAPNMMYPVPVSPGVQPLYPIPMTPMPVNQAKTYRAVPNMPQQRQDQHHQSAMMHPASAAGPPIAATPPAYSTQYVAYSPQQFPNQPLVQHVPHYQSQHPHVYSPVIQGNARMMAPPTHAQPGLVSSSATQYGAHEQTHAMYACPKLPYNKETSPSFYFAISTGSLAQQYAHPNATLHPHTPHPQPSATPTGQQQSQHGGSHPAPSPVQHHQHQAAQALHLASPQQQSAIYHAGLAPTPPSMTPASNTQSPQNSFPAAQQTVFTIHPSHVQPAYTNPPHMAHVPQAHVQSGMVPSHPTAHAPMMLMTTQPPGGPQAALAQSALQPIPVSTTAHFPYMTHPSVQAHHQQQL

The experiment addresses Ataxin-2 (Homo sapiens) (UniProt Q99700). The experiment in a line: qHTS for Inhibitors of ATXN expression. In kind it is functional.
In the case of `Cc1ccc(-n2nc3c(=O)n(C(C)C(=O)NCCc4cccs4)nc(C)c3c2C)cc1` (stereo unspecified), the Potency entry was “inactive”. As to `CCOc1nc(Nc2ccc([N+](=O)[O-])cc2)nc(NC(C)(C)C)n1`, the Potency result was “inactive”. On to `Cc1cc(-c2onc3ccc(Cl)cc23)ccc1O`, for which the Potency result is “inactive”. For `Nc1[nH]c(C(=O)c2ccccc2)c(-c2ccc(Cl)c(F)c2)c1C(=O)NCCc1c[nH]c2ccccc12`, the Potency is 35.5 µM (active).

With `COC(=O)c1cc(NC(=O)CN2CCN(C(C)=O)CC2)cc(C(=O)OC)c1`, the Potency entry was “inactive”. Regarding `NC(=O)c1cc(N2C(=O)C=CC2=O)ccc1Cl`, the Potency is 35.5 µM (active). `N#CC1=C(N)Oc2cc(N)ccc2C1c1ccccc1F` (stereo unspecified): the Potency result is “inactive”. With `CC(C)(C)OC(=O)NCc1ccc(NC(=O)c2[nH]cnc2C(=O)N[C@@H](Cc2ccccc2)C(=O)OCc2ccccc2)cc1` the figure was 35.5 µM (active); with `CN(C)S(=O)(=O)c1cccc(NC(=S)N/N=C/C2CC=CCC2)c1` (stereo unspecified), “inactive”; with `O=C1OCCN1C(=O)[C@H]1[C@H](c2ccccc2)C(c2ccc(F)cc2)=NN1c1ccc(Br)cc1`, “inactive”.

As to `Oc1nc(/C=C/c2cccc3ccccc23)nc2ccccc12`, the Potency result was “inactive”. As for `COc1ccc(/C=C2\Oc3cc(OCC(=O)N4CCC[C@H]4C(=O)O)ccc3C2=O)c(OC)c1`, the Potency entry is “inactive”.

For the compound `COc1cc(-c2cnc3c(NC(C)=O)cc(-c4ccc(N5CCN(C)CC5)cc4)cn23)cc(OC)c1OC`, the Potency is 39.8 µM (active).

With `CCN(CC)c1ccc(-c2nc3cnccn3c2NC2CCCC2)cc1`, the Potency result was “inactive”. `Cc1cccc(NC(=O)c2nc(S(=O)(=O)Cc3ccccc3)ncc2Cl)c1`: the Potency is 35.5 µM (active). With `O=C(Nc1nccs1)c1cccnc1O` the entry was “inactive”; with `CCCCn1nc(NC(=O)COC)c2cc3cc(OC)ccc3nc21`, “inactive”. With `O=C(N/N=C/c1ccc(N2CCOCC2)cc1)c1ccc(NS(=O)(=O)c2cccs2)cc1`, the Potency entry was “inactive”. Turning to `CN(C)CCCN(C(=O)/C=C/c1cccs1)c1nc2ccc(F)cc2s1`, the Potency is 39.8 µM (active). As for `COC(=O)C=C1CCC2C3CCC4=CC(=O)C(Br)CC4(C)C3C(=O)CC12C` (stereo unspecified), the Potency is 31.6 µM (active).

For `CCN(CC)S(=O)(=O)c1cc(NC(=O)C2CC(=O)N(Cc3ccccc3)C2)ccc1Cl` (stereo unspecified), the Potency entry is “inactive”. With `CCN(CC)c1ccc2cc(C=O)c(=O)oc2c1`, the Potency entry is “inactive”. With `COc1ccc(-c2cc(CNC(=O)CCl)on2)cc1`, the Potency was 15.8 µM (active). With `NC(=O)c1ccc(NC(=O)CNC(c2ccccc2)c2ccccc2)cc1` the entry was “inactive”; with `NC(=O)c1ccc(Oc2ccc(Cl)cc2)c([N+](=O)[O-])c1`, “inactive”. Turning to `O=C1OCCN1C(=O)[C@H]1[C@H](c2ccc(Cl)cc2)C(c2ccc(F)cc2)=NN1c1ccc(Br)cc1`, the Potency result was “inactive”. Turning to `O=C(CSc1ccc2ccccc2c1)NCCc1ccc(O)c(O)c1`, the Potency result was “inactive”.

Consider `O=C(OCC(=O)N1CCCC1)c1c[nH]c2ccccc12`, for which the Potency entry is “inactive”. As to `Cn1cc(C(=O)N2CCN(c3cccc(C(F)(F)F)c3)CC2)c2c3ccccc3n(C)c2c1=O`, the Potency was 31.6 µM (active). Turning to `N=c1c(C(=O)NC2CCCC2)cc2c(=O)n3ccccc3nc2n1CCCN1CCOCC1`, the Potency entry was “inactive”.

On to `COC(=O)C1=CN(CC2CCCO2)C=C(C(=O)OC)C1c1cccc(O)c1` (stereo unspecified), for which the Potency result is “inactive”. On to `C=C1CC(COc2cc(=O)oc3ccccc23)(c2ccccc2)OC1=O` (stereo unspecified), for which the Potency is 39.8 µM (active). Turning to `Cc1cccn2c(=O)c3cc(C(=O)NCC4CCCO4)c(=N)n(CCc4ccccc4)c3nc12` (stereo unspecified), the Potency entry was “inactive”. For the compound `CCOc1cc(/C=C2/C(=N)N3N=C(CC(=O)N4CCCC4)SC3=NC2=O)ccc1O`, the Potency entry was “inactive”. In the case of `C=CCn1c2ccccc2c2nnc(SCCCn3c(=O)[nH]c4ccccc43)nc21`, the Potency is 39.8 µM (active). As for `CN1CCN(c2ccc(Cl)cc2NC(=O)/C=C/c2ccc(F)cc2)CC1`, the Potency entry is “inactive”. `CC(C)Oc1ccc(C(CCNCc2ccc(O)cc2)c2ccccc2)cc1` (stereo unspecified): the Potency was 39.8 µM (active). For the compound `CCN1CCN(C(c2ccc(C(F)(F)F)cc2)c2ccc3cccnc3c2O)CC1` (stereo unspecified), the Potency result is “inactive”. Take `COc1ccc(C(=O)Cn2c(C(C)=O)nc3ccccc32)cc1`: the Potency is 33.6 µM (active). `COc1ccc(C(=O)NCCNc2nc3ccc(C)cc3cc2C#N)cc1OC`: the Potency result was “inactive”. On to `Cc1nc(Nc2cccc(Cl)c2)c2oc3ccccc3c2n1`, for which the Potency entry is “inactive”. The result for `COc1cc(/C=C2\C(=N)N3N=CSC3=NC2=O)cc(Br)c1OC(=O)c1ccco1` reads “inactive”; that for `Cc1c(C)c2cc(Cl)c(O)c(CN3CCCC(C)C3)c2oc1=O` (stereo unspecified), “inactive”; that for `COc1cc(CCN=Cc2cc(Cl)cc(Cl)c2O)c([N+](=O)[O-])cc1OC`, “inactive”.

As for `COc1ccc(C2CC(c3cccs3)=NN2c2ccccc2)cc1` (stereo unspecified), the Potency result was “inactive”.

In the case of `CSc1ccc(NC(=O)NCCCN2CCC(Cc3ccccc3)CC2)cc1`, the Potency is 39.8 µM (active).

For the compound `CCOc1cc(/C=C(\C#N)c2nc(-c3cccs3)c(NC(C)=O)s2)ccc1O`, the Potency result was “inactive”. The result for `COc1cc(/C=C/C(=O)OCC(=O)Nc2ccc(Cl)cn2)ccc1O` reads “inactive”; that for `CN(C)CC1CCC/C(=C\c2ccc(OC(=O)/C=C/c3ccccc3)cc2)C1=O` (stereo unspecified), 35.5 µM (active); that for `O=C(NC1CCS(=O)(=O)C1)c1cc2c(=O)n3ccccc3nc2n1Cc1ccccc1` (stereo unspecified), “inactive”.

Consider `CCOC(=O)Cn1cc(/C=N/NC(=O)c2cc3ccccc3o2)c2ccccc21`, for which the Potency result is “inactive”. The result for `CCOC(=O)c1cc2c(=O)n3ccccc3nc2n(CC2CCCO2)/c1=N\C(=O)c1ccc(OC)cc1OC` (stereo unspecified) reads “inactive”; that for `CCC(C)Nc1ccc(NC(C)CC)cc1` (stereo unspecified), 31.6 µM (active).

`Cc1cc(Br)ccc1SCC(=O)OCC(O)=C(C#N)c1nc2ccccc2[nH]1`: the Potency was 39.8 µM (active).

For the compound `Cc1ccc(C(=O)c2no[n+]([O-])c2C(=O)c2ccc(C)cc2)cc1`, the Potency was 31.6 µM (active).

With `O=C(N/N=C/c1c(O)ccc2ccccc12)c1cccc(C(F)(F)F)c1`, the Potency result was “inactive”. For `CCN1C(=O)c2cccc3c(S(=O)(=O)N4CCNCC4)ccc1c23`, the Potency entry was “inactive”. Take `Cc1ccn2c(Nc3ccc(C(C)C)cc3)c(-c3cccnc3)nc2c1`: the Potency was 39.8 µM (active).

On to `NN=C(S)NCCc1ccccc1`, for which the Potency result was “inactive”. As to `COC(=O)C1Cc2ccccc2CN1C(=O)CCl` (stereo unspecified), the Potency was 42.3 µM (active). On to `Cn1c(N)c(C(=O)CN2CCc3ccccc3C2)c(=O)n(C)c1=O`, for which the Potency result was “inactive”. With `Cn1c(=O)c2c(nc(Sc3ncnn3CC(=O)N3CCOCC3)n2C)n(C)c1=O` the entry was “inactive”. Turning to `C[C@H](NC(=O)c1[nH]cnc1C(=O)N[C@@H](Cc1ccccc1)C(=O)OC(C)(C)C)C(=O)OC(C)(C)C`, the Potency is 39.8 µM (active).

In the case of `O=C1OCCN1C(=O)[C@H]1[C@H](c2ccccc2)C(c2ccccc2)=NN1c1ccccc1`, the Potency entry was “inactive”. As for `COc1cccc(C(C(=O)NC(C)(C)C)N(C(=O)CCC(=O)Nc2cc(C)on2)c2ccc3c(c2)OCCO3)c1OC` (stereo unspecified), the Potency result is “inactive”. Take `FC(F)Sc1ccc(NC(=S)N2CCN(c3ccccn3)CC2)cc1`: the Potency entry is “inactive”. As to `CC(C)=CCC/C(C)=C/CNC(=O)C[C@H]1C[C@H](C(=O)N(C(C)C)C(C)C)[C@@]2(C)c3[nH]c4cc(CCC(=O)N(C)C)ccc4c3CCN2C1=O`, the Potency was 20 µM (active). As for `CCOC(=O)c1cccc(Nc2nc(C(=O)OCC)nc3ccccc23)c1`, the Potency was 39.8 µM (active). With `CC(=O)c1ccc(N2C(=O)[C@@H]3[C@H](C2=O)[C@H]2c4ccccc4C=NN2[C@@H]3C(C)=O)cc1`, the Potency result is “inactive”.

As to `O=S(=O)(NCC1CCN(Cc2ccccc2)CC1)c1ccccc1C(F)(F)F`, the Potency entry was “inactive”. With `CC(C)CC(NS(=O)(=O)OCC(Cl)(Cl)Cl)c1ccccc1` (stereo unspecified), the Potency is 35.5 µM (active). With `CC(C)C(OC(=O)c1ccccc1)c1nccc2ccccc12` (stereo unspecified) the entry was “inactive”; with `C=CCNC(=O)/C(C#N)=C/c1c(N2CC(C)OC(C)C2)nc2ccccn2c1=O` (stereo unspecified), “inactive”. In the case of `Cc1cc(C(=O)CCl)c(C)n1CC1COc2ccccc2O1` (stereo unspecified), the Potency is 26.7 µM (active).

With `Cc1n[nH]c(C)c1N1C(=O)c2cccc3c(Br)ccc(c23)C1=O`, the Potency entry is “inactive”.

On to `COc1cccc(-c2nc(SCC(=O)Nc3nc(-c4ccccc4)c(C)s3)nc(O)c2C#N)c1`, for which the Potency result is “inactive”.

In the case of `S=C(NCc1ccccc1)N/N=C/c1cccs1`, the Potency result was “inactive”. `OCCN(CCO)c1ccc(C(c2ccccc2Cl)c2ccc(N(CCO)CCO)cc2Cl)c(Cl)c1`: the Potency was 39.8 µM (active). Turning to `CCOC(=O)c1cc2c(=O)n3ccccc3nc2n(Cc2ccco2)/c1=N/C(=O)c1cccnc1`, the Potency result was “inactive”. With `CCCCCNCC(=O)Nc1cccc(C(=O)Nc2cccc(C(F)(F)F)c2)c1` the figure was 26.7 µM (active); with `CC(C)C(C)(C#N)NC(=O)CSc1nnc(C(F)(F)F)n1C` (stereo unspecified), “inactive”; with `O=C(NCc1ccccc1Cl)c1ccc2c(=O)n(CC3CCCO3)c(=S)[nH]c2c1` (stereo unspecified), “inactive”.

As for `N#C/C(=C\c1ccc(-c2ccccc2C(=O)O)o1)c1nc2ccccc2[nH]1`, the Potency entry is “inactive”.

Turning to `C#CCOCCOCCOCCNc1nc(N2CCN(C(=O)CCCCCCCCCCNC(=O)[C@H](CCCCN)n3cc(C[C@@H](C)CC)nn3)CC2)nc(N2CCN(C(=O)CCCCCCCCCCNC(=O)[C@H](CCCN=C(N)N)n3cc(C[C@@H](C)CC)nn3)CC2)n1`, the Potency is 20 µM (active).

Regarding `CC(C)C(OC(=O)CN1C(=O)COc2ccccc21)C(=O)NC1CCCCC1` (stereo unspecified), the Potency entry is “inactive”. The result for `CC(NC(=O)C12CC3CC(CC(C3)C1)C2)C(=O)N/N=C/C1=C(N2CCOCC2)C(=C\c2ccccc2)/CC1` (stereo unspecified) reads “inactive”; that for `Cc1ccc(C)c(-n2c(=O)c(C#N)cc3c(=O)n4ccccc4nc32)c1`, “inactive”; that for `COc1cc(/C=N\NS(=O)(=O)c2ccccc2)cc(OC)c1OC`, “inactive”. Take `CC(NC(=O)OC(C)(C)C)C(=O)NC(CCC(=O)OCc1ccccc1)C(N)=O` (stereo unspecified): the Potency entry was “inactive”. In the case of `CCOC(=O)c1c(N=C(S)Nc2ccccc2)sc2c1CCN(CC)C2`, the Potency entry was “inactive”.

Turning to `O=C(NCc1ccco1)C1CCC(N2C(=O)C3C4CCC(C4)C3C2=O)CC1` (stereo unspecified), the Potency result was “inactive”. Regarding `COc1cccc(/C=C2/SC(=S)N(CC(=O)NNC(=O)c3ccccc3OC)C2=O)c1`, the Potency result was “inactive”. With `Cn1nc(C(=O)Nc2cccc(S(=O)(=O)N3CCCC3)c2)c2ccccc2c1=O` the entry was “inactive”. For the compound `O=C(COC(=O)/C=C/c1ccccc1)NCCC1=CCCCC1`, the Potency result is “inactive”. The result for `COc1ccc(-c2cc3ccc(O)c(CN4CCCC(C)C4)c3oc2=O)cc1OC` (stereo unspecified) reads “inactive”; that for `CCN1C(=O)c2cccc3c(Cl)ccc(c23)C1=O`, “inactive”. With `CCC(C)n1c(=N)c(C(=O)NC2CCCCC2)cc2c(=O)n3ccccc3nc21` (stereo unspecified) the entry was “inactive”; with `COc1ccc([N+](=O)[O-])c(OC)c1C(=O)NC(=O)Nc1c(F)cc(F)cc1F`, “inactive”. For `CCS(=O)(=O)c1nc(S(=O)(=O)c2ccc(Cl)cc2)c(N2CCN(CCO)CC2)s1`, the Potency result was “inactive”. The result for `CC(=O)N1N=C2c3ccccc3CCC2C1c1ccc(F)cc1` (stereo unspecified) reads “inactive”; that for `O=Cc1ccc(O)c2ncccc12`, “inactive”.
